High-throughput results as filed in PubChem BioAssay.
Sampled rows, rich in hits. Any-hit rate of the full collection: about 1.1%.
AmpC inh detg – blocks E. coli AmpC beta-lactamase in detergent assay; P00811; AmpC hydrolysis of nitrocefin, absorbance 480 nm, 0.01% Triton; actives 0.041% (n = 370,000); Potency, µM (titrated, usually from 114 µM), without a hit: top-dose activity change, negative = inhibition, usual class: inhibitors; AID 485294;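 also: 0% = no-compound wells and -100% = no-enzyme wells; nearly all actives have a fitted effect of over 25% in size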
Target sequence (P00811 whole entry, looked up): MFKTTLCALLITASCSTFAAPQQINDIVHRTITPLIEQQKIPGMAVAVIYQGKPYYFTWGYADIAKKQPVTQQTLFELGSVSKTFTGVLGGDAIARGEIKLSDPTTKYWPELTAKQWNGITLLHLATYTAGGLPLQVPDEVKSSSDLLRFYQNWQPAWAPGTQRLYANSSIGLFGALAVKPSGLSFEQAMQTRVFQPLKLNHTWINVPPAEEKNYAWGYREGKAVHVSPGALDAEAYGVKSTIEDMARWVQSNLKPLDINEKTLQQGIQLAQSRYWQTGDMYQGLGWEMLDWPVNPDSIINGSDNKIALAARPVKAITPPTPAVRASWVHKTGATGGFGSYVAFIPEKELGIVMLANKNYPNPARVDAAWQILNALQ
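AmpC (5.3 nM in the dispensed reagent) in 20 mM phosphate pH 7.0 with 0.01% (detergent screen) or 0.0001% Triton X-100 was preincubated with compounds for 15 min at room temperature. Nitrocefin was then added from an 800 uM solution, and hydrolysis was followed at 480 nm.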
VACV mCherry inh – vaccinia inhibition (mCherry reporter); Vaccinia virus mCherry reporter infection, fluorescence; Potency, µM (top dose mostly 36.5 µM), inactives show at the top dose activity change, negative = inhibition, usual class: inhibitors; actives 0.63% (n = 310,000); AID 720579; calls by dose curve; tested in A549 cells; also: nearly all actives have a fitted effect of over 35% in size
Vaccinia Venus – inhibitors of vaccinia virus (Venus reporter). Vaccinia virus Venus reporter expression, fluorescence. AID 720580. Potency, µM (doses to about 36.5 µM), for the others: at the highest dose activity change, negative = inhibition, actives largely listed as inhibitors. actives 0.46% (n = 330,000); calls by dose curve; tested in A549 cells; also: nearly all actives have a fitted effect of over 30% in size
AmpC inh no detg – blocks E. coli AmpC beta-lactamase in detergent-free assay. P00811. AmpC nitrocefin hydrolysis, absorbance 480 nm, 0.0001% Triton. Potency, µM (series often up to 57.1 µM), without a hit: at the highest dose activity change, negative = inhibition, hits mostly inhibitors. actives 0.52% (n = 330,000);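 also: plate controls were no compound for no effect and no enzyme for full effect; nearly all actives have a fitted effect of over 20% in size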
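AmpC (5.3 nM in the dispensed reagent) in 20 mM phosphate pH 7.0 with 0.01% (detergent screen) or 0.0001% Triton X-100 was preincubated with compounds for 15 min at room temperature. Nitrocefin was then added from an 800 uM solution, and hydrolysis was followed at 480 nm.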
Starred values were filed as active, the others as inactive; i = inactive; u = inconclusive; x = no result shown; [ ] = another dose, or the depositor's remark. Unless noted, calls follow the shape of the dose curve; as a rule, active = well fitted curve in the direction sought with a large enough effect; inconclusive = small, poorly fitted or top-dose-only effect, or another doubt; inactive = no such curve, though single readings can be large; an effect the other way counts as inactive or inconclusive. Unless noted, % is scaled to controls: 0 for no effect and ±100 for the full control effect; potency is read from the fitted curve at half-maximal effect.

SMILES | AmpC inh detg | VACV mCherry inh | Vaccinia Venus | AmpC inh no detg
O=C(NCc1cccnc1)C1CCN(S(=O)(=O)c2cc([N+](=O)[O-])ccc2Cl)CC1 | x | 14µM* | u | 32%
CC(C)=CCc1c(O)cc2oc3c(CC=C(C)C)c(O)c(O)c(CC=C(C)C)c3c(=O)c2c1O | 6% | u | u | 14µM*
COc1ccc(-c2cc(C(=O)Nc3cccc(S(=O)(=O)NCc4ccco4)c3)c3ccccc3n2)cc1OC | -4% | x | x | 2µM*
COCc1ccc(CN2CCOc3c(O)cc(-c4cc(C)c5ccc(F)cc5n4)cc3C2)o1 | x | -18% | -15% | x
COc1ccc(C(=O)NCC2Cc3c(F)ccc(-c4nc(C)cnc4C)c3O2)cc1F (stereo not drawn) | x | -6% | 2% | x
COc1ccc(-c2cc(=O)oc3c(O)c(O)ccc23)cc1 | 1% | 11µM* | u | -42%
CC(CCc1ccc(O)cc1)N1CCOc2c(O)cc(-c3nc4ccccc4s3)cc2C1 (stereo not drawn) | x | u | -33% | x
O=C1c2c(O)ccc(O)c2C(=O)c2c(NCCNCCO)ccc(NCCNCCO)c21 | -22% | u | 10µM* | 29%
Cc1ccc(NC(=O)CSc2n[nH]c(-c3ccccn3)n2)cc1 | 2% | 10µM* | u | -27%
CC(=NNC(N)=S)c1ccc2cc3c(cc2c1)OCO3 | x | u | 2µM* | x
O=C1NC(=O)C(Cc2ccccc2)(C2CCN(Cc3cccn3-c3cccnc3)CC2)N1 (stereo not drawn) | x | -2% | -10% | x
O=C(CCc1nc2sc3c(c2c(=O)[nH]1)CCCC3)NCCc1ccccc1 | 3% | -18% | -15% | -9%
O=C1NC2c3c(I)sc(I)c3C(=O)C2O1 (stereo not drawn) | x | 10µM* | u | x
COC(=O)c1cn([C@@H]2C[C@@H](C(=O)N3CCCCCC3)N(Cc3cc4ccccc4s3)C2)nn1 | x | -7% | -8% | x
O=C(NCc1cccnc1)/C(=C/c1ccc(-c2ccc(Cl)cc2)o1)S(=O)(=O)c1ccccc1 | -12% | x | x | 17%
CCOc1ccc(-c2nnc(SCC(=O)c3ccc(F)cc3)n2-c2ccccc2)cc1 | 1% | -15%[7.34 µM] | -4%[7.34 µM] | x
OC1(c2cccnc2)CCN(Cc2ccc3c(c2)CN(Cc2cccc4nccnc24)CCO3)CC1 | x | -23% | -15% | x
COc1ccc(/C=N/OCC(=O)N=Nc2c(O)[nH]c3ccc(Br)cc23)cc1OC | 0% | -17% | -12% | 3.2µM*
Cc1sc(-n2c(C)cc(/C=C3\SC(=S)NC3=O)c2C)c(C#N)c1C | -6% | -24% | -19% | 14µM*
Cc1cc(/C=C(\C#N)C(=O)Nc2ccc(Cl)cc2)c(C)n1-c1ccc(N2CCOCC2)c([N+](=O)[O-])c1 | -4% | i | -13% | 7.9µM*
CC(=O)c1ccc(-c2cc(F)cc3c2OC(CNC(=O)C(C)N2CCOCC2)C3)s1 (stereo not drawn) | x | -4% | -11% | x
CC1Oc2cc3c(-c4c(O)cc(O)c5c(O)c6c(cc45)OC(C)C(C)C6=O)c(O)cc(O)c3c(O)c2C(=O)C1C (stereo not drawn) | u | u | 4µM* | 22µM*
Cc1ccc(S(=O)(=O)Cc2cc(F)c([N+](=O)[O-])cc2[N+](=O)[O-])cc1 | 0% | 2.8µM* | u | -41%
Cc1ccc([C@@H]2[C@@H]3C(=O)N(c4ccccc4)C(=O)[C@@H]3[C@]3(C)C(=O)N(Cc4ccccc4)CC(=O)N23)o1 | u | -2% | -12% | 99%
O=C1NC(=S)S/C1=C\C=C\c1ccc([N+](=O)[O-])o1 | -8% | u | u | 11µM*
SMILES | AmpC inh detg | VACV mCherry inh | Vaccinia Venus | AmpC inh no detg
COC1(OC)C(/C=C/c2ccc(C)cc2)C(C#N)(C#N)C1(OC)OC (stereo not drawn) | x | 14µM* | 28µM* | x
CCCOc1ccc(/C=N/NC(=S)Nc2ccccc2[N+](=O)[O-])c(O)c1 | -9% | 2.8µM* | u | -45%
Clc1ccc2nccnc2c1 | x | -14% | 6% | x
CC(=O)Nc1ccc(/C=C/c2ccncc2)cc1 | x | -13% | 8% | x
Oc1c(CN2CCCCC2)ccc2cccnc12 | x | 8.9µM* | u | x
O=C1CCCN1c1ncc(S(=O)(=O)c2ccc([N+](=O)[O-])cc2)s1 | 1% | 11µM* | u | -22%
CN(C)c1ccc(C2C=Cc3ccccc32)c2ccccc12 (stereo not drawn) | x | -13% | 2% | x
Cc1cnc(C)c(-c2cc(F)cc3c2OC(CNC(=O)C2CCOC2)C3)n1 (stereo not drawn) | x | -3% | 4% | x
O=c1cc(C(F)(F)F)[nH]c2c(C(F)(F)F)cccc12 | -11% | u | 13µM* | -3%
COc1cc(/C=C2/SC(=S)N(Cc3ccccc3)C2=O)ccc1O | 16% | 60% | i | -37%
O=C1C=C(Nc2ccc(F)cc2)c2ccccc2C1=O | -16% | u | -17% | -22%
FC(F)(F)c1cnc(-c2cc3c(c(OCC4CCCO4)c2)OCCN(Cc2cccn2-c2nccs2)C3)c(Cl)c1 (stereo not drawn) | x | -11% | -2% | x
Cc1nc(N2CCN(C(=O)c3ccco3)CC2)c2c3c(sc2n1)CCCC3 | -3% | u | -22% | 94%
C[C@]12C=CC(=O)C=C1CC[C@@H]1C2=CC[C@]2(C)[C@@H](C(=O)CN3CCN(c4cc(N5CCCC5)nc(N5CCCC5)n4)CC3)CC[C@@H]12 | x | 1µM* | u | x
COc1ccccc1NS(=O)(=O)c1cc(NC(=O)c2ccc(=O)[nH]c2)ccc1N1CCOCC1 | 1% | -1% | -9% | 14µM*
CCOC(=O)C1CCCN(C(=O)c2cnn(-c3ncc4c(n3)-c3ccccc3CCC4)c2C2CC2)C1 (stereo not drawn) | x | -2% | 0% | x
COc1ccccc1C(=O)Nc1cccc(N2CCC(NCc3cnn(-c4ccccc4)n3)CC2)c1 | x | -7% | -30% | x
CC[N+](C)(C)CC/C=C1/c2ccccc2Sc2ccc(Cl)cc21 | 1% | i | -5% | 49%
CCc1cnc(Nc2nc(C(N)Cc3ccc(F)cc3)cs2)nc1 (stereo not drawn) | x | -9% | u | x
CCCCC1CN(CCNC(=O)c2ccccn2)Cc2ccccc2O1 (stereo not drawn) | x | -10% | -1% | x
O=C(CCN=C1NS(=O)(=O)c2ccccc21)OCC(=O)c1ccccc1Cl | 4% | i | -8% | 40µM*
CCc1nnc(N/N=C/c2ccc(N3CCC(C)CC3)c([N+](=O)[O-])c2)n1N | u | 10µM* | u | 2%
O=C(Nc1ccccc1N1CCCC1)c1ccc([N+](=O)[O-])o1 | -7% | x | x | -16%
Cc1ccc(S(=O)(=O)N2CCCCC2)cc1NC(=O)CSc1ncnc2ccccc12 | -9% | 11µM* | u | -12%
Oc1ccc(/C=N/Nc2ncc(Br)cn2)c(O)c1 | -4% | 2.5µM* | u | -49%
